# Screening results: PubChem BioAssay, National Center for Advancing Translational Sciences (NCATS)
# HT1080 IDH1KD tx – toxicity to HT-1080 IDH1 knockdown cells (counter line) | HT-1080 IDH1 knockdown viability, ATP luminescence, 48 h | Potency, µM (top dose mostly 46.1 µM), for the others: top-dose activity, negative = toxicity, actives largely listed as cytotoxic | 2% of 360,000 active | AID 686971;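 also: potency is read from the fitted curve at half-maximal effect; 0% = DMSO wells and -100% = cell-free medium wells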
#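 % activity derives from luminescence (CellTiter-Glo), normalised to DMSO and no-cell wells. HT-1080-IDH1KD cells, 750/well, had 48 h compound exposure at 37 °C.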
# ELG1 repair inh – blocks ELG1-dependent DNA repair in HEK293T cells; HEK293T ELG1-luciferase reporter, luminescence, 16 h; DNA damage induced by 5-fluorouridine; Potency, µM (top dose mostly 46.1 µM), for the others: at the top dose activity change, negative = inhibition, hits mostly inhibitors; 2.3% of 330,000 active; AID 504467; also: potency is read from the fitted curve at half-maximal effect; nearly all actives have a fitted effect of over 55% in size
#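 HEK293T cells expressing luciferase-tagged ELG1 (2,000/well) received 5-Fluorouridine plus compound or DMSO for 16 hr at 37 °C. Luciferase was read by ONE-Glo luminescence after 30 min at room temperature.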
# IL1B secr inh – inflammasome signaling inhibition, IL-1 beta readout | activity change, % at 57.5 µM | AID 743279 | THP-1 LPS/ATP IL-1B secretion, AlphaLISA, 16 h; hits give low values | 4.7% of 360,000 active; in the data active = activity change below about -50%; inconclusive = mostly about -30% to -49%
#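 THP-1 cells pretreated 1 hr with compounds (up to 57.5 uM final), then stimulated with LPS (250 ng/mL final) plus ATP (1.25 mM final); secreted IL-1B measured by AlphaLISA after 16 hr, decreased signal indicating inhibition.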
# DT40 TDP1 no CPT – qHTS for Inhibitors of human tyrosyl-DNA phosphodiesterase 1 (TDP1): qHTS in cells in absence of CPT; DT40 Tdp1-/- hTDP1 cells, no CPT, ATP luminescence, 48 h; Potency, µM (top dose mostly 46.2 µM), inactives show at the highest dose activity change, negative = growth inhibition, most hits filed as inhibitors; 15% of 420,000 active; AID 686978, 2013; also: potency is read from the fitted curve at half-maximal effect; nearly all actives have a fitted effect of over 55% in size
#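 No-CPT arm: Tdp1-/-;hTDP1 DT40 cells (400/well) plus compounds, incubated ≥48 hr at 37 °C. Readout CellTiter-Glo luminescence.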
# DT40 TDP1 CPT – DT40-hTDP1 cell growth loss with CPT. chicken DT40 Tdp1-/-;hTDP1 cells + 20 nM CPT, ATP luminescence, 48 h. Potency, µM (top dose mostly 46.2 µM), without a hit: at the top dose activity change, negative = growth inhibition, hits mostly inhibitors. 12% of 420,000 active; also: potency is read from the fitted curve at half-maximal effect; nearly all actives have a fitted effect of over 55% in size
#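 Chicken DT40 Tdp1-/- cells stably complemented with human TDP1 were seeded at 400 cells/well in medium containing 20 nM camptothecin, exposed to pin-transferred compounds, and grown at 37 °C for at least 48 hr. Viability was read as ATP luminescence.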
# HT1080NT lethal – kills 2HG-producing HT-1080-NT fibrosarcoma cells; 1.6% of 360,000 active; HT-1080-NT fibrosarcoma viability, CellTiter-Glo ATP luminescence, 48 h; AID 686970; Potency, µM (highest dose often 46.1 µM), for inactives: top-dose activity, negative = less viability, usual class: cytotoxic;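 also: NT is the 2HG producing partner of a matched IDH1 knockdown line; potency is read from the fitted curve at half-maximal effect; 0% = DMSO-treated cells and -100% = media-only wells without cells; nearly all actives have a fitted effect of over 55% in size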
#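 HT-1080-NT; 750 cells/well; 5% FBS RPMI; 48 h compound, 37 degrees C; CellTiter-Glo luminescence; curve fitting and curve-class assignment.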
# Starred values were filed as active, the others as inactive; ? = inconclusive; · = no result shown; [ ] = dose if it differs, or a comment. Hits are enriched below; roughly 19% of the tested compounds scored in any of these assays. Unless noted, calls follow the shape of the dose curve; as a rule, active = well fitted curve in the direction sought with a large enough effect; inconclusive = small, poorly fitted or top-dose-only effect, or another doubt; inactive = no such curve, though single readings can be large; an effect the other way counts as inactive or inconclusive. Unless noted, % is scaled to controls: 0 for no effect and ±100 for the full control effect.
SMILES,HT1080 IDH1KD tx,ELG1 repair inh,IL1B secr inh,DT40 TDP1 no CPT,DT40 TDP1 CPT,HT1080NT lethal
CCCCn1c(N)c(N(CCOC)C(=O)c2cc(-c3ccccc3Cl)nc3ccccc23)c(=O)[nH]c1=O,11%,5%,-11,1%,-2%,-2%
CO[C@H]1C[C@@H]2CC[C@@H](C)[C@@](O)(O2)C(=O)C(=O)N2CCCC[C@H]2C(=O)O[C@H]([C@H](C)C[C@@H]2CC[C@@H](OC(=O)C(C)(CO)CO)[C@H](OC)C2)CC(=O)[C@H](C)/C=C(\C)[C@@H](O)[C@@H](OC)C(=O)[C@H](C)C[C@H](C)/C=C/C=C/C=C/1C,·,·,·,-29%,-20%,·
CCOC(=O)c1c(C)[nH]c(-c2csc(C)n2)c1C,-18%,?,-15,13µM*,?,0%
O=C(NCc1ccc(Cl)cc1)c1cccc(NC(=O)c2ccccc2)c1,-30%,18µM*,?,?,?,-23%
CCC1NC(=O)c2ccccc2N1c1cccc(Cl)c1 (stereo not drawn),?,·,34,16µM*,?,-27%
CCOC(=O)c1cnc(N2CCN(c3ccccc3)CC2)[nH]c1=O,15%,0%,8,-11%,7%,3%
COc1ccc(Nc2nnc(-c3ccc(N4CCOCC4)c([N+](=O)[O-])c3)c3ccccc23)cc1,13%,-8%,19,23µM*,23µM*,7%
COc1ccc(Nc2nc(N)c(C(=O)c3ccc(OC)cc3)s2)cc1,?,-18%,-74*,1.6µM*,1.6µM*,?
Cc1ccc(Cl)cc1N1CCN(C(=O)c2ccc(NC(=O)c3nsc4ccccc34)cc2)CC1,·,·,·,18µM*,?,·
O=C(NCc1cccc(Cl)c1)c1ccc(-c2ccc(F)c(F)c2)c2ccoc12,-20%,·,0,?,?,-14%
CCCCn1c(SCc2ccc(C(=O)OC)o2)nc2cc(S(N)(=O)=O)ccc21,-4%[9.24 µM],10µM*,-78*,9.2µM*,3.3µM*,?
COc1ccc(CN(C)[C@H]2C[C@H]3c4[nH]c5ccccc5c4CCN3C[C@H]2[C@H](C)O)cc1,-12%,·,-26,18µM*,?,-13%
CC(C)(C)N(Cc1cc2ccccc2[nH]c1=O)C(=O)c1cccc([N+](=O)[O-])c1,-4%,0%,-13,-13%,-23%,2%
O=C(c1ccccc1)c1sc(N2CCOCC2)nc1-c1ccccc1,-11%,-2%,?,?,?,3%
CCN(CC)CCCNc1nc2cc(OC)c(OC)cc2c2nc(-c3cccnc3)nn12,-1%,-17%,-90*,13µM*,15µM*,-3%
O=C(NCCn1ccc2ccccc21)c1cccc([N+](=O)[O-])c1,4%,?,0,23µM*,29µM*,0%
COc1cc2nc(=S)n(CCCN3CCOCC3)c(N)c2cc1OC,2%,1%,-7,-18%,-7%,5%
CCc1nnc(NC(=O)CCC(=O)N2CCN(CCOc3ccc(C)cc3)CC2)s1,-14%,23µM*,28,?,-25%,-15%
O=C(C1CCC(Cn2c(=O)c3sccc3n(Cc3ccccc3F)c2=O)CC1)N1CCOCC1 (stereo not drawn),·,·,·,?,16µM*,·
Cn1cc(-c2nc3cncnc3n(CCN)c2=O)c2ccccc21,·,·,·,16µM*,23µM*,·
COc1ccc(N2CCN(Cc3nc4c(c(=O)n(C)c(=O)n4C)n3C(C)C)CC2)cc1,·,·,·,0.65µM*,1µM*,·
Cc1ccc(CNC(=O)CSc2nc(=O)n3ccccc3n2)cc1,-1%,0%,8,-14%,-1%,0%
CC1CCN(c2csc3ccc(F)cc3c2=O)CC1,·,·,·,?,-8%,·
O=C(CSc1nc(-c2ccco2)cc(C(F)(F)F)n1)Nc1ccc2c(c1)OCO2,?,?,-5,?,?,?
CCCOc1cccc(C(=O)N(Cc2cc(OC)c(OC)c(OC)c2)C2CCS(=O)(=O)C2)c1 (stereo not drawn),·,·,·,-17%,?,·
